A number with no mark means an inactive call.

This experiment relates to Vero E6 infected with SARS-CoV-2. Nature of the experiment: inhibition of SARS-CoV-2 cytopathic effect; higher = more antiviral protection, active = above 15. The conditions noted are these: 48 h. Background: Cytopathic effects are the visible damage that an infection or toxin causes in cultured cells.

As for `O=C(Nc1cnccc1Cl)N1CCN(Cc2ccc3c(c2)OC(F)(F)O3)CC1`, the “inhibition of SARS-CoV-2 cytopathic effect” value (“inhibition” below) was 1.58% (1 nM); -1.35% (8.33 nM); 1.93% (100 nM); 0.76% (833.33 nM); 0.7% (10000 nM).
Consider `C[C@@H](N)[C@@H](O)c1ccccc1` [1S,2R-phenylpropanolamine], for which the “inhibition” value runs as follows: (1 nM) -1.52%; (8.33 nM) -0.06%; (100 nM) -0.95%; (833.33 nM) -0.75%; (10000 nM) 0.8%.
For `Cn1c(CNc2ccc(C(=N)N)cc2)nc2cc(C(=O)N(CCC(=O)O)c3ccccn3)ccc21` [dabigatran], in that order: -0.46%, 1.73%, -0.12%, 0.58% and 3.34%.
For `Oc1ccc(C2(c3ccccc3F)CCC(F)(F)CC2)cc1`, in that order: 1.54%, -0.41%, -0.21%, -1.05% and 0%.
For `CCOc1ccccc1C(N)=O` [ethenzamide], in that order: 5.35%, 3.1%, 2.44%, 2.62% and 4.34%.
Consider `CCC(CC)(NC(=O)C(C)C)C(=O)N[C@@H](CCCNC(=N)N)C(=O)NC1(C(=O)NC(c2ccc(F)cc2)c2ccc(F)cc2)CCCC1`, for which the “inhibition” value reads like this: (1 nM) -0.92%; (8.33 nM) -1.15%; (100 nM) -1.6%; (833.33 nM) 0.7%; (10000 nM) -3.48%.
For `C[C@@H](Oc1cc(-n2cnc3ccc(CN4CCN(C)CC4)cc32)sc1C(N)=O)c1ccccc1C(F)(F)F`, in that order: 1.38%, 0.72%, 1.12%, -3.55% and 54.8% (active).
Take `C[C@]12CC[C@H](O)C[C@H]1CC[C@@H]1[C@@H]2CC[C@]2(C)[C@@H](C3=CC(=O)OC3)CC[C@]12O` [digitoxigenin]: the “inhibition” value by setting is: (1 nM) -1.6%; (8.33 nM) -1.96%; (100 nM) -11.8%; (833.33 nM) -13.3%; (10000 nM) -19.4%.
For `C[C@@H](NC(=O)c1ncnc(N)c1Cl)c1ncc(C(=O)Nc2cc(C(F)(F)F)c(Cl)cn2)s1`, in that order: -0.01%, 6.23%, 4.35%, 4.42% and -1.31%.
The corresponding values for `CCCC(=O)O[C@]1(C(=O)CCl)[C@@H](C)C[C@H]2[C@@H]3CCC4=CC(=O)C=C[C@]4(C)[C@@]3(F)C(=O)C[C@@]21C` [clobetasone-butyrate] are -0.68%, -1.04%, -5.39%, -1.94% and 0.48%.
As for `C[C@@H](N)Cc1c[nH]c2ccc(O)cc12` [alpha-methylserotonin], the “inhibition” value by setting is: (1 nM) -0.1%; (8.33 nM) -1.31%; (100 nM) -1.23%; (833.33 nM) -0.05%; (10000 nM) -3.72%.
The corresponding values for `COc1ccc(-c2ccc3c(N4CCOCC4)nc(N4C[C@@H](C)O[C@@H](C)C4)nc3n2)cc1CO` are 1.75%, 0.2%, 2.09%, 0.86% and -2.33%.
The corresponding values for `Cc1cc2nc3c(=O)[nH]c(=O)nc-3n(C)c2cc1C=O` are 0.98%, -1.25%, -1.28%, 2.07% and 1.18%.

The values are drawn from the supplement of paper PMC13380429.
